The source of these data is PubChem BioAssay (EPA / NIEHS).

Values joined by “and” are separate entries in the source; they are usually repeats but may differ in a detail not shown here. Equal values may be shown once. Active and inactive are the calls of the source. Rule for the calls: active = hit-call score of the fitted dose curve at least 0.9, where 1 is the maximum; inactive = score below 0.9.

Read-out in the experiment: Vascular cell adhesion molecule 1 (VCAM1), VCAM1 (gene 7412)
In words: BSK_LPS_VCAM1: BioMAP Diversity Plus: LPS Assay for Vascular cell adhesion molecule 1 (VCAM1) Biomarker Activity (AID 2283086). Particulars: primary human HUVEC with PBMC; actives raise or lower the signal. The protocol:
BSK_LPS is a cell-based, multiplexed-readout assay that uses umbilical vein endothelium and peripheral blood mononuclear cells, a human vascular primary cell co-culture, with measurements taken at 24 hours after chemical dosing in a 96-well plate.BSK_LPS_VCAM1 is an assay component measured in the BSK_LPS assay. It measures VCAM-1 antibody related to regulation of gene expression using ELISA technology.Data from the assay component BSK_LPS_VCAM1 was analyzed into 1 assay endpoint. This assay endpoint, BSK_LPS_VCAM1, was analyzed with bidirectional fitting relative to DMSO as the negative control and baseline of activity. Using a type of binding reporter, gain or loss-of-signal activity can be used to understand changes in the signaling as they relate to the gene VCAM1. Furthermore, this assay endpoint can be referred to as a primary readout, because this assay has produced multiple assay endpoints where this one serves a signaling function. To generalize the intended target to other relatable targets, this assay endpoint is annotated to the cell adhesion molecules intended target family, where the subfamily is Immunoglobulin CAM.
The levels of cell surface (or secreted, indicated by the prefix "s") biomarker endpoints were measured by ELISA. Overt cytotoxicity to cells in confluent adherent cultures (all systems other than the BT system) was assessed by measuring total protein levels using sulforhodamine B (SRB) staining in parallel cultures at the time of biomarker measurements, indicated as SRB endpoints. For proliferation assays for adherent cell types, individual cell types are cultured at sub-confluence and relative cell numbers quantified by SRB staining at time points optimized for each system (48 h: 3C and CASM3C systems; 72 h: BT and HDF3CGF systems; 96 h: SAg system). SRB was performed by staining cells with 0.1% SRB after fixation with 10% TCA and reading wells at 560 nm.Viability and proliferation of PBMC (T cells) was quantified by Alamar Blue reduction for the SAg and BT systems. For PBMC viability (referred to as PBMC Cytotoxicity within the assay endpoint names), cells were plated (75,000/well in a 96-well plate) and then chemical samples added for 1 h before addition of activators, SEB and TSST-1 (20 ng/mL final concentration each). Cells were incubated for 90 h. Then, Alamar Blue (20 uL/well) (Invitrogen, Cat DAL1100) was added for 6 h, and the plates were read with a fluorescence microplate reader at 546/580 nm (excitation/emission). For PBMC proliferation, cells were plated and activated as above but incubated for only 16 h prior to addition of Alamar Blue. Plates were read after 6 h.
Consider `CCCCC/C=C\C/C=C\CCCCCCCC(=O)OC`, for which the concentration at half-maximal activity (AC50) was 30 µM (active).

`CCCCC(CC)COCC1CO1` (stereo unspecified): the outcome was inactive.

Consider `C=C[Si](OC(C)=O)(OC(C)=O)OC(C)=O`, for which the outcome was inactive.

In the case of `O=C(Nc1ccccc1SSc1ccccc1NC(=O)c1ccccc1)c1ccccc1`, the AC50 was 9.83 µM (active).

With `c1ccc2c(c1)ccc1cc3c(ccc4ccccc43)cc12`, the result was inactive.

Consider `O=c1c2ccccc2oc2ccccc12`, for which the outcome was inactive.

Regarding `O=C1CCCN1CCO`, the result was inactive.

As for `CN1C(=O)N(C)C(O)C1O` (stereo unspecified), the result was inactive.

Take `CCCCNc1ccc(NCCCC)c2c1C(=O)c1ccccc1C2=O`: the outcome was inactive.

Regarding `C=CC(=O)OCC(Br)CBr` (stereo unspecified), the concentration at half-maximal activity (AC50) is 10.9 µM (active).

As for `C/C=C\C/C=C/CCCCCCCCOC(C)=O`, the AC50 was 26.2 µM (active).

As to `CCOC(=O)c1ccccc1C(=C1C=C(Br)C(=O)C(Br)=C1)c1cc(Br)c(O)c(Br)c1`, the AC50 was 20.2 µM (active) and 19.9 µM (active).

Take `S=C(NC1CCCCC1)NC1CCCCC1`: the outcome was inactive.

Regarding `CCO[Si](CCCN=C=O)(OCC)OCC`, the result was inactive.

Turning to `CCOc1nc(F)cc2nc(S(=O)(=O)Nc3c(Cl)cccc3C(=O)OC)nn12`, the outcome was inactive.

For `C=CCOc1c(Br)cc(Br)cc1Br`, the result was inactive.

Regarding `C#CC1(O)CC[C@H]2[C@@H]3CCC4=CCCC[C@@H]4[C@H]3CC[C@@]21C` (stereo partly specified), the AC50 is 29.9 µM (active).

Turning to `O=Nc1ccc(O)cc1`, the result was inactive.

In the case of `CC(C)C(=O)C(C)C`, the outcome was inactive.

Consider `CO[Si](OC)(OC)c1ccccc1`, for which the outcome was inactive.

With `CC(C)(c1cc(Br)c(OCCO)c(Br)c1)c1cc(Br)c(OCCO)c(Br)c1`, the half-maximal activity concentration (AC50) is 16.2 µM (active).

Turning to `Nc1ccc(N)c(Cl)c1`, the AC50 is 5.43 µM (active) and 5.78 µM (active).

For `C=CC=CC=CCCCCC`, the outcome was inactive.

`CCO[Si](C)(OCC)OCC`: the result was inactive.

Take `CCCCCCCCc1ccc(Nc2ccc(CCCCCCCC)cc2)cc1`: the outcome was inactive.

For `COc1ccc2nc(N)sc2c1`, the outcome was inactive.

Regarding `CCCCCCCCCCCCCCCC[N+](C)(C)CC`, the AC50 is 3.79 µM (active).

On to `O=C(c1ccc(O)cc1)c1ccc(O)cc1O`, for which the outcome was inactive.

`COCc1c(C(C)C)nc(C(C)C)c(/C=C/[C@@H](O)C[C@@H](O)CC(=O)O)c1-c1ccc(F)cc1`: the result was inactive.

Consider `O=C(Cl)c1cc(C(=O)Cl)cc(C(=O)Cl)c1`, for which the half-maximal activity concentration (AC50) was 27.8 µM (active).

Take `c1ccc2c(c1)ccc1ncccc12`: the half-maximal activity concentration (AC50) was 2.69 µM (active).

Regarding `CCCCC(CC)COC(=O)c1ccccc1O` (stereo unspecified), the concentration at half-maximal activity (AC50) is 10 µM (active).

For `C=CCOCC(O)CCl` (stereo unspecified), the outcome was inactive.

As for `CC1OC1C1CCC2(C)OC2C1` (stereo unspecified), the outcome was inactive.

Regarding `c1ccc(-c2ccccn2)nc1`, the result was inactive.

Turning to `N#[N+]c1ccc2c(S(=O)(=O)[O-])cccc2c1O`, the result was inactive.

A word on the AC50: it is the concentration giving half of the maximal activity seen.
